{
  "source": "the supplement of paper PMC8728848",
  "binders": {"B1": {"name": "PpFlo1 (Pichia pastoris) (protein)", "chain": "MGSSHHHHHHSSGLVPRGSHMQESGDGDISDSAYACDIDATRYDGFNATIYEFQPGDGRLTRDPVFMSTGYLNRTQLHSITGVTDPGFSIYTPGVPTTTLYGIPNVNWENLLLELKGYFRAEVSGDYGLSLRNIDDSAILFFGKETAFQCCNENSISNEASTDYSLFTIFRQEGDETTNLDSFTYTQYLEAGKYYPVRTFFVNIERHAVFNFTMTLPDGTELTDFHNYIYQFGALDEEQCQA"}},
  "assay_in_all_cases": "glycan array binding signal (z-score within array); higher = stronger binding",
  "settings_in_all_cases": "glycan notation: IUPAC condensed, linker removed",
  "key": {"[1]": {"target": "GlcA3S(b1-3)Gal(b1-4)GlcNAc(b1-3)Gal(b1-4)Glc", "outline": "(§1)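 Arrays were curated from the Consortium for Functional Glycomics database, 3228 in total, and kept only where the protein sequence was available. Binding is expressed as a within-array Z-score. This score was averaged across arrays of the same protein sequence at different concentrations or buffers and across linkers, and negative values can be read as non-binding.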"}, "[2]": {"target": "GlcNAc(a1-4)Gal(b1-4)GlcNAc", "outline": "as §1"}, "[3]": {"target": "GlcNAc(a1-4)Gal(b1-4)GlcNAc(b1-3)Gal(b1-4)GlcNAc(b1-3)Gal(b1-4)GlcNAc", "outline": "as §1"}, "[4]": {"target": "GlcNAc(b1-2)[GlcNAc(b1-4)]Man(a1-3)[GlcNAc(b1-2)Man(a1-6)]Man(b1-4)GlcNAc(b1-4)GlcNAc", "outline": "as §1"}, "[5]": {"target": "GlcNAc(b1-2)[GlcNAc(b1-6)]Man(a1-6)[GlcNAc(b1-2)Man(a1-3)]Man(b1-4)GlcNAc(b1-4)GlcNAc", "outline": "as §1"}, "[6]": {"target": "GlcNAc(b1-2)[GlcNAc(b1-6)]Man(a1-6)[GlcNAc(b1-2)Man(a1-3)]Man(b1-4)GlcNAc(b1-4)[Fuc(a1-6)]GlcNAc", "outline": "as §1"}, "[7]": {"target": "GlcNAc(b1-3)Gal(b1-4)GlcNAc(b1-3)Gal(b1-4)GlcNAc", "outline": "as §1"}, "[8]": {"target": "GlcNAc(b1-3)Gal(b1-4)GlcNAc(b1-3)Gal(b1-4)GlcNAc(b1-2)Man(a1-3)[GlcNAc(b1-3)Gal(b1-4)GlcNAc(b1-3)Gal(b1-4)GlcNAc(b1-2)Man(a1-6)]Man(b1-4)GlcNAc(b1-4)GlcNAc", "outline": "as §1"}, "[9]": {"target": "GlcNAc(b1-3)Gal(b1-4)GlcNAc(b1-3)Gal(b1-4)GlcNAc(b1-3)GalNAc", "outline": "as §1"}, "[10]": {"target": "GlcNAc(b1-3)Gal(b1-4)GlcNAc(b1-3)[GlcNAc(b1-3)Gal(b1-4)GlcNAc(b1-3)]GalNAc", "outline": "as §1"}, "GlcNAc(b1-3)Man": {"target": "GlcNAc(b1-3)Man", "outline": "as §1"}, "[11]": {"target": "GlcNAc(b1-6)Gal(b1-4)GlcNAc", "outline": "as §1"}, "GlcNAc(b1-6)GalNAc": {"target": "GlcNAc(b1-6)GalNAc", "outline": "as §1"}, "Kdn(a2-3)Gal(b1-4)Glc": {"target": "Kdn(a2-3)Gal(b1-4)Glc", "outline": "as §1"}, "[12]": {"target": "Man(a1-2)Man(a1-6)[Man(a1-3)]Man(a1-6)[Man(a1-2)Man(a1-2)Man(a1-3)]Man", "outline": "as §1"}, "Man(a1-3)[Man(a1-6)]Man": {"target": "Man(a1-3)[Man(a1-6)]Man", "outline": "as §1"}, "[13]": {"target": "Neu5Ac(a2-3)Gal(b1-3)GalNAc", "outline": "as §1"}, "[14]": {"target": "Neu5Ac(a2-3)Gal(b1-3)GlcNAc(b1-3)Gal(b1-3)GlcNAc", "outline": "as §1"}, "[15]": {"target": "Neu5Ac(a2-3)Gal(b1-3)GlcNAc(b1-6)GalNAc", "outline": "as §1"}, "[16]": {"target": "Neu5Ac(a2-3)Gal(b1-4)GlcNAc(b1-3)Gal", "outline": "as §1"}, "[17]": {"target": "Neu5Ac(a2-3)Gal(b1-4)GlcNAc(b1-3)Gal(b1-3)GlcNAc", "outline": "as §1"}, "[18]": {"target": "Neu5Ac(a2-3)Gal(b1-4)GlcNAc(b1-3)Gal(b1-4)GlcNAc(b1-3)[Neu5Ac(a2-3)Gal(b1-4)GlcNAc(b1-3)Gal(b1-4)GlcNAc(b1-6)]GalNAc", "outline": "as §1"}, "[19]": {"target": "Neu5Ac(a2-6)Gal(b1-4)GlcNAc(b1-2)Man(a1-3)[Neu5Ac(a2-6)Gal(b1-4)GlcNAc(b1-2)Man(a1-6)]Man(b1-4)GlcNAc(b1-4)[Fuc(a1-6)]GlcNAc", "outline": "as §1"}, "[20]": {"target": "Neu5Ac(a2-6)Gal(b1-4)GlcNAc(b1-2)Man(a1-6)[Man(a1-3)]Man(b1-4)GlcNAc(b1-4)GlcNAc", "outline": "as §1"}, "[21]": {"target": "Neu5Ac(a2-6)Gal(b1-4)GlcNAc(b1-3)Gal(b1-4)GlcNAc(b1-3)GalNAc", "outline": "as §1"}, "[22]": {"target": "Neu5Ac(a2-6)Gal(b1-4)GlcNAc(b1-3)Gal(b1-4)[Fuc(a1-3)]GlcNAc(b1-3)Gal(b1-4)[Fuc(a1-3)]GlcNAc", "outline": "as §1"}, "[23]": {"target": "Neu5Ac(a2-6)Gal(b1-4)GlcNAc(b1-3)[Neu5Ac(a2-6)Gal(b1-4)GlcNAc(b1-6)]GalNAc", "outline": "as §1"}, "[24]": {"target": "Neu5Ac(a2-6)Gal(b1-4)GlcNAc6S", "outline": "as §1"}, "Neu5Ac(a2-8)Neu5Ac": {"target": "Neu5Ac(a2-8)Neu5Ac", "outline": "as §1"}, "[25]": {"target": "Neu5Ac(b2-6)Gal(b1-4)GlcNAc", "outline": "as §1"}},
  "note": "Only a selection was taken, and the strongest signals are over-represented in it overall.",
  "data": [
    {"binder": "B1", "values": [
      {"measurement": "glycan array binding signal (z-score)", "setting": "[1]", "result": -0.4},
      {"measurement": "glycan array binding signal (z-score)", "setting": "[2]", "result": 0.008},
      {"measurement": "glycan array binding signal (z-score)", "setting": "[3]", "result": 0.046},
      {"measurement": "glycan array binding signal (z-score)", "setting": "[4]", "result": -0.171},
      {"measurement": "glycan array binding signal (z-score)", "setting": "[5]", "result": -0.18},
      {"measurement": "glycan array binding signal (z-score)", "setting": "[6]", "result": 0.03},
      {"measurement": "glycan array binding signal (z-score)", "setting": "[7]", "result": 0.551},
      {"measurement": "glycan array binding signal (z-score)", "setting": "[8]", "result": 0.609},
      {"measurement": "glycan array binding signal (z-score)", "setting": "[9]", "result": -0.514},
      {"measurement": "glycan array binding signal (z-score)", "setting": "[10]", "result": -0.39},
      {"measurement": "glycan array binding signal (z-score)", "setting": "GlcNAc(b1-3)Man", "result": 1.9},
      {"measurement": "glycan array binding signal (z-score)", "setting": "[11]", "result": -0.375},
      {"measurement": "glycan array binding signal (z-score)", "setting": "GlcNAc(b1-6)GalNAc", "result": -0.373},
      {"measurement": "glycan array binding signal (z-score)", "setting": "Kdn(a2-3)Gal(b1-4)Glc", "result": -0.2},
      {"measurement": "glycan array binding signal (z-score)", "setting": "[12]", "result": -0.565},
      {"measurement": "glycan array binding signal (z-score)", "setting": "Man(a1-3)[Man(a1-6)]Man", "result": -0.074},
      {"measurement": "glycan array binding signal (z-score)", "setting": "[13]", "result": -0.261},
      {"measurement": "glycan array binding signal (z-score)", "setting": "[14]", "result": -0.308},
      {"measurement": "glycan array binding signal (z-score)", "setting": "[15]", "result": -0.067},
      {"measurement": "glycan array binding signal (z-score)", "setting": "[16]", "result": -0.31},
      {"measurement": "glycan array binding signal (z-score)", "setting": "[17]", "result": -0.004},
      {"measurement": "glycan array binding signal (z-score)", "setting": "[18]", "result": 0.078},
      {"measurement": "glycan array binding signal (z-score)", "setting": "[19]", "result": 0.148},
      {"measurement": "glycan array binding signal (z-score)", "setting": "[20]", "result": -0.445},
      {"measurement": "glycan array binding signal (z-score)", "setting": "[21]", "result": -0.424},
      {"measurement": "glycan array binding signal (z-score)", "setting": "[22]", "result": 0.701},
      {"measurement": "glycan array binding signal (z-score)", "setting": "[23]", "result": 0.261},
      {"measurement": "glycan array binding signal (z-score)", "setting": "[24]", "result": 2.26},
      {"measurement": "glycan array binding signal (z-score)", "setting": "Neu5Ac(a2-8)Neu5Ac", "result": 0.146},
      {"measurement": "glycan array binding signal (z-score)", "setting": "[25]", "result": 0.76}
    ]}
  ]
}
